Potency data for 15 compounds are collected here from PubChem BioAssay (NCATS).

Records with an inconclusive call do not appear. A call without a number means that no potency is given here. The source made the active and inactive calls. Calls come from the whole dose curve; as a rule, active = well fitted inhibition curve with a large enough effect; inconclusive = small, poorly fitted or top-dose-only effect; inactive = no such curve, though single readings can be large or run the other way.
Potency is the fitted concentration of half-maximal effect.

In this test the target is Nuclear receptor ROR-gamma (Homo sapiens) (UniProt P51449). Kind of test: qHTS assay for small molecule antagonists of the retinoid-related orphan receptor gamma (ROR-gamma) signaling pathway (AID 651802). Note: nearly all actives have a fitted effect of over 60% in size. To be noted: ROR-gamma antagonist cell reporter assay; series mostly up to 92.2 µM. The text has this: National Center for Advancing Translational Sciences [NCATS]
Chain of Nuclear receptor ROR-gamma (Homo sapiens) (P51449 whole entry, looked up): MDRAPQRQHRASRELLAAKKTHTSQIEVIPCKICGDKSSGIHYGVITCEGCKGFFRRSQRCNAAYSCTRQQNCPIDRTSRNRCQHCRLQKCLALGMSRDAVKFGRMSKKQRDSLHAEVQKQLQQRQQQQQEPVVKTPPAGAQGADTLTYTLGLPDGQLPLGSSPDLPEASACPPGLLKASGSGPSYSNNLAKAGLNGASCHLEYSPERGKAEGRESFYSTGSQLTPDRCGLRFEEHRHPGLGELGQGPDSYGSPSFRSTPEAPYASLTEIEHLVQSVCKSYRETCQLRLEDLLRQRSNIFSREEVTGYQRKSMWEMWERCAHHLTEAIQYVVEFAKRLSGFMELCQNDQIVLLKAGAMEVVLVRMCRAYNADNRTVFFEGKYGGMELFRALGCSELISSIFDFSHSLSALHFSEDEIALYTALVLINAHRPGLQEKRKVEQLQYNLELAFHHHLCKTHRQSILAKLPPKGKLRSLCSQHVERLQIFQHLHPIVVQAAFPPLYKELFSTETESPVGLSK
NIH Chemical Genomics Center [NCGC]
National Institutes of Environmental Health Sciences [NIEHS]
National Toxicology Program [NTP]
Nuclear steroid hormone receptors are involved in many biological processes including inflammatory responses, cell proliferation, and apoptosis. Environmental factors or compounds disrupting these nuclear receptor pathways and gene expression may promote susceptibility to immunotoxicants and autoimmune diseases. One important group of these expression factors are the retinoid-related orphan receptors. To assess compounds that may interfere with the retinoid-related orphan receptor gamma (ROR-gamma) transcription factor, a cell-based luciferase assay was used.
The CHO cell-based assay utilizes a TET-inducible ROR expression factor and ROR response element-LUC reporter gene. Reporter activity was induced using doxycycline and measured after 16hr incubation. Luminescence was read using Viewlux (PerkinElmer), where a decrease in reporter activity would show a decrease in luminescence.
1,000 cells in 4 uL/well were dispensed into white wall/solid bottom 1536-well plates using a Multidrop Combi (Thermo Scientific) dispenser. Following transfer of 23 nL compound or DMSO vehicle by a pin tool, the plates were treated with 1 ul doxycycline to induce reporter gene activity. After 16hr incubation at 37C and 5% CO2, 5uL one-glo (promega) was added to each plate and following 30 min incubation at room temperature, luminescence was quantified on a ViewLux (PerkinElmer) plate reader.
(In general: qHTS replaces the single test concentration by a dilution series.)
As for `CN1CCC[C@H]1c1cccnc1`, the Potency result is “inactive”.

With `Cc1cc(O)c2c(c1)C(=O)c1cc(O)cc(O)c1C2=O`, the Potency is 42.2 µM (active).

With `O=Cc1ccccc1`, the Potency entry is “inactive”.

`COC1=CC(=O)OC(CCc2ccc3c(c2)OCO3)C1` (stereo not given): the Potency result is “inactive”.

As to `COC(=O)c1ccccc1C(=O)OC`, the Potency entry was “inactive”.

Consider `CCOC(=O)c1ccccc1N`, for which the Potency result was “inactive”.

Turning to `c1ccc2c(c1)-c1cccc3cccc-2c13`, the Potency entry was “inactive”.

For `NC(=O)c1ncn([C@@H]2O[C@H](CO)[C@@H](O)[C@H]2O)n1`, the Potency was 18.8 µM (active).

With `c1ccc(Nc2ccc3ccccc3c2)cc1`, the Potency entry is “inactive”.

Take `CCOc1cc(C=O)ccc1O`: the Potency result was “inactive”.

Turning to `Oc1ccccc1O`, the Potency was 5.96 µM (active).

Consider `CC(=O)/C=C/c1ccccc1`, for which the Potency result is “inactive”.

Regarding `CC(C)COC(=O)c1ccccc1C(=O)OCC(C)C`, the Potency result was “inactive”.

Regarding `Oc1c(Cl)c(Cl)c(Cl)c(Cl)c1Cl`, the Potency is 16.8 µM (active).

As to `Cc1ccccc1O`, the Potency entry is “inactive”.
